Experimental data taken from PubChem BioAssay AID1159580 (chemical genetic matrix, 2015).
Where “and” joins values, the source holds several entries; their conditions need not be identical. Identical values can stand only once. The campaign covered roughly 5,500 compounds. About 2,000 (36%) were called active. About 18% were inconclusive and are not listed. Rule as the data show it: active = normalized growth mostly below about 0.91 (no sharp cut-off); inconclusive = no clear call, values can overlap the other calls; inactive = mostly above about 0.92. Some of the results follow.

Test: chemical genetic growth profiling, strain panel (AID 1159580);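 also: tested at 20 µM; growth read once vehicle control cultures reached saturation at 30 °C; 1 = growth at the plate median or of vehicle wells; lower values mean less growth of the strain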
Details: S. cerevisiae deletion strains, growth OD

Measured: normalized growth

CC(N)CCCC(C)(C)O (centres undefined)
inactive: locus YAL013W, strain DEP1, active compounds read low 0.998 | locus YAL021C, strain ccr4, active compounds read low 0.973 | locus YAL026C, strain drs2, active compounds read low 0.993 | locus YAL030W, strain snc1, active compounds read low 0.989 | locus YBL061C, strain skt5, active compounds read low 0.98 | locus YBR009C, strain hhf1, active compounds read low 1.01 | locus YBR021W, strain FUR4, active compounds read low 1.02 | locus YBR023C, strain chs3, active compounds read low 0.98 | locus YBR171W, strain sec66, active compounds read low 0.964 | locus YBR229C, strain ROT2, active compounds read low 1.01 | locus YBR231C, strain swc5, active compounds read low 0.976 | locus YBR279W, strain paf1, active compounds read low 0.984 | locus YCL011C, strain gbp2, active compounds read low 0.969 | locus YCL016C, strain dcc1, active compounds read low 0.989 | locus YCL029C, strain bik1, active compounds read low 1 | locus YCL061C, strain MRC1, active compounds read low 0.971 | locus YCL069W, strain vba3, active compounds read low 0.979 | locus YCR088W, strain abp1, active compounds read low 0.973 | locus YDL005C, strain med2, active compounds read low 0.983 | locus YDL035C, strain GPR1, active compounds read low 1.02 | locus YDL040C, strain nat1, active compounds read low 0.984 | locus YDL074C, strain BRE1, active compounds read low 0.979 | locus YDL101C, strain DUN1, active compounds read low 0.994 | locus YDL134C, strain PPH21, active compounds read low 1.02 | locus YDL185W, strain tfp1, active compounds read low 1.01 | locus YDL192W, strain arf1, active compounds read low 1.01 | locus YDR001C, strain nth1, active compounds read low 0.973 | locus YDR069C, strain doa4, active compounds read low 0.981 | locus YDR101C, strain arx1, active compounds read low 0.976 | locus YDR137W, strain rgp1, active compounds read low 1.01 | locus YDR159W, strain sac3, active compounds read low 0.975 | locus YDR162C, strain NBP2, active compounds read low 1.01 | locus YDR195W, strain ref2 0.904 | locus YDR297W, strain sur2, active compounds read low 0.975 | locus YDR318W, strain mcm21, active compounds read low 1.01 | locus YDR334W, strain swr1, active compounds read low 0.93 | locus YDR335W, strain msn5, active compounds read low 0.985 | locus YDR388W, active compounds read low 1.01 | locus YDR392W, strain spt3, active compounds read low 0.905 | locus YDR502C, strain sam2, active compounds read low 0.996 | locus YEL003W, strain gim4, active compounds read low 0.97 | locus YEL037C, strain rad23, active compounds read low 0.977 | locus YEL061C, strain CIN8 (second series), active compounds read low 0.977 | locus YEL061C, strain CIN8, active compounds read low 0.994 | locus YER015W, strain faa2, active compounds read low 0.982 | locus YER016W, strain bim1, active compounds read low 0.98 | locus YER110C, active compounds read low 1.02 | locus YER111C, strain swi4, active compounds read low 0.987 | locus YER155C, strain BEM2 (second series), active compounds read low 0.972 | locus YER155C, strain BEM2, active compounds read low 1 | locus YER167W, strain BCK2, active compounds read low 1.01 | locus YFR010W, strain ubp6, active compounds read low 0.978 | locus YGL078C, strain dbp3, active compounds read low 1.01 | locus YGL086W, strain mad1, active compounds read low 0.998 | locus YGL167C, strain pmr1, active compounds read low 0.979 | locus YGL173C, strain kem1, active compounds read low 0.983 | locus YGL227W, strain vid30, active compounds read low 0.981 | locus YGL240W, strain doc1, active compounds read low 0.979 | locus YGL248W, strain PDE1, active compounds read low 1 | locus YGL253W, strain hxk2, active compounds read low 0.977 | locus YGR135W, strain pre9, active compounds read low 1.04 | locus YGR229C, strain SMI1, active compounds read low 0.99 | locus YGR252W, strain gcn5, active compounds read low 1.01 | locus YHR013C, strain ard1, active compounds read low 0.959 | locus YHR027C, strain rpn1, active compounds read low 0.969 | locus YHR030C, strain SLT2, active compounds read low 1.01 and 1.08 | locus YHR079C, strain IRE1 (second series), active compounds read low 1.01 | locus YHR079C, strain IRE1, active compounds read low 1.08 | locus YHR094C, strain hxt1, active compounds read low 1 | locus YHR129C, strain ARP1, active compounds read low 1.01 | locus YHR142W, strain chs7, active compounds read low 0.954 | locus YHR200W, strain rpn10, active compounds read low 1.01 | locus YIL066C, strain RNR3, active compounds read low 0.998 | locus YIL073C, strain SPO22, active compounds read low 1.05 | locus YIL125W, strain kgd1, active compounds read low 1 | locus YIR030C, strain dcg1, active compounds read low 1.01 | locus YJL092W, strain hpr5, active compounds read low 0.966 | locus YJL095W, strain BCK1 (second series), active compounds read low 0.977 | locus YJL095W, strain BCK1, active compounds read low 0.972 and 1.1 | locus YJL115W, strain asf1, active compounds read low 0.939 | locus YJL129C, strain trk1, active compounds read low 0.975 | locus YJL134W, strain LCB3, active compounds read low 1.01 | locus YJL154C, strain vps35, active compounds read low 0.978 | locus YJL164C, strain tpk1, active compounds read low 1.01 | locus YJL166W, strain qcr8, active compounds read low 0.987 | locus YJL168C, strain set2, active compounds read low 0.997 | locus YJL187C, strain SWE1 (second series), active compounds read low 0.974 | locus YJL187C, strain SWE1, active compounds read low 0.994 | locus YJR043C, strain POL32, active compounds read low 0.989
